Measured values from PubChem BioAssay (NCI).
About 83,000 compounds went through this panel and 20% of them were active in at least one assay; those are over-represented in the sample as a whole.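 Values shown are percent growth following 48 h exposure of cells in 96-well plates to a single concentration of compound; below 10 was considered active.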 Unmarked numbers belong to inactive results. Active and inactive are the calls of the source.

What was measured:
Assay in all cases: NCI-60 one-dose screen, 48 h (100 = growth as untreated, 0 = no growth, -100 = all killed)
Conditions in all cases: 10 µM unless noted
NCI-H23 lung = tested on: NCI-H23 lung
NCI-H226 lung = tested on: NCI-H226 lung
NCI-H322M lung = tested on: NCI-H322M lung
HOP-62 NSCLC = tested on: HOP-62 NSCLC
NCI-H460 lung = tested on: NCI-H460 lung
HOP-92 NSCLC = tested on: HOP-92 NSCLC
NCI-H522 lung = tested on: NCI-H522 lung
A549/ATCC NSCLC = tested on: A549/ATCC NSCLC
786-0 renal = tested on: 786-0 renal
COLO 205 colon = tested on: COLO 205 colon
DU-145 prostate = tested on: DU-145 prostate
K-562 leukemia = tested on: K-562 leukemia
MALME-3M melanoma = tested on: MALME-3M melanoma
MDA-MB-231 breast = tested on: MDA-MB-231 breast
SF-268 CNS = tested on: SF-268 CNS
SF-295 CNS = tested on: SF-295 CNS
SF-539 CNS = tested on: SF-539 CNS
UACC-257 melanoma = tested on: UACC-257 melanoma
M14 melanoma = tested on: M14 melanoma
RXF 393 renal = tested on: RXF 393 renal

SMILES	growth (NCI-H23 lung) [%]	growth (NCI-H226 lung) [%]	growth (NCI-H322M lung) [%]	growth (HOP-62 NSCLC)	growth (NCI-H460 lung)	growth (HOP-92 NSCLC) [%]	growth (NCI-H522 lung)	growth (A549/ATCC NSCLC) [%]	growth (786-0 renal)	growth (COLO 205 colon)	growth (DU-145 prostate)	growth (K-562 leukemia)	growth (MALME-3M melanoma)	growth (MDA-MB-231 breast) [%]	growth (SF-268 CNS) [%]	growth (SF-295 CNS)	growth (SF-539 CNS) [%]	growth (UACC-257 melanoma)	growth (M14 melanoma)	growth (RXF 393 renal) [%]
COc1cc2nc(-c3ccc(-c4nn[nH]n4)cc3)[nH]c(=O)c2cc1OC	93.7	106	176	99.3%	115%	132	96.1%	30.5	104%	117%	114%	109%	215%	119	99.9	122%	99.5	122%	102%	–
Cc1ccc(C(c2c(O)c3cc(Br)ccc3[nH]c2=O)c2c(O)c3cc(Br)ccc3[nH]c2=O)cc1	86.7	74	96.7	77%	89.5%	74.1	77.8%	89.5	92.6%	111%	102%	–	91%	70.5	87.1	75.6%	91.2	98.3%	93.3%	–
CCC(=O)c1ccc(O)c(OC)c1	96.1	72.4	106	104%	104%	82.6	88.2%	86.5	4.29% (active)	120%	113%	–	104%	92	104	105%	111	85.7%	101%	111
CC1(C)CN(c2cnc(C(=O)Nc3cc(F)cc4cccnc34)cn2)CCN1	88.8	92.7	85.4	91.8%	82.5%	64.6	41%	92.5	78.9%	19.7%	101%	36.3%	47.5%	58	74.6	97.8%	83.7	93.5%	70.8%	–
c1ccc(CCSc2ncnc3nc[nH]c23)cc1	96.8	86.6	113	103%	82%	110	0.492% (active)	77.3	102%	90.1%	108%	72.4%	106%	85.2	103	75.6%	84.8	46.2%	97.5%	–
NC(=O)c1cccc(-c2ccccc2N2CCCCC2)c1	103	98.9	91	99.5%	108%	103	85.7%	99.1	85.3%	121%	99.8%	85.1%	80.8%	100	94	89.4%	97.8	99.3%	94.6%	–
Nc1nc(N)nc(NCc2ccccc2)n1	97.1	95.4	95.4	105%	109%	108	99.3%	101	102%	119%	112%	89.3%	108%	108	100	100%	100	110%	107%	–
C/C(=C(/c1ccccc1)c1ccc(OCC(O)CN2CCOCC2)cc1)c1ccccc1 (centres undefined)	101	96.6	95.4	90.1%	92.6%	80.2	73.3%	87.2	67.1%	69.4%	98.1%	19.7%	75.3%	104	104	108%	74.2	93.4%	-45.1% (active)	–
Clc1ccc(C2CC(c3cccc(Nc4ccncc4)c3)=NN2c2ccccc2)cc1 (centres undefined)	84.3	93.1	69.7	0.979% (active)	-70.5% (active)	55.8	-39.1% (active)	27.3	-94.3% (active)	-63.6% (active)	56.7%	0.432% (active)	-72% (active)	75.2	82.1	70%	71.5	34.5%	-80.6% (active)	–
C=C(C)[C@@H]1CC[C@]2(C(=O)NCCCN(CCC#N)CCC#N)CC[C@]3(C)[C@H](CC[C@@H]4[C@@]5(C)CCC(=O)C(C)(C)[C@@H]5CC[C@]43C)[C@@H]12	109	102	104	105%	104%	82.4	93.5%	91.2	94.2%	111%	105%	–	105%	103	94.6	99.8%	94.2	91.4%	99%	–
CCN(CCNc1cc(OC)cc2cccnc12)CCc1ccccc1	78.1	86.2	108	64.9%	86%	77.2	63.7%	74.4	87.2%	68.8%	101%	–	108%	70.7	84	83.5%	97.6	77.8%	93.4%	–
Cn1ncc2c(Nc3ccccc3Cl)nc(Cl)nc21	100	88.4	87.3	98.2%	114%	72.8	40.5%	103	103%	127%	139%	–	122%	87	114	103%	102	128%	–	–
NC(=O)c1ccc[n+](CC(=O)N2CCN(c3cc4c(cc3F)c(=O)c(C(=O)O)cn4C3CC3)CC2)c1	92.4	97.3	104	111%	101%	133	-73.1% (active)	104	74.6%	63.1%	96.4%	–	6.59% (active)	99.8	76.7	108%	88.6	89.4%	76.4%	–
Cc1cc2nc(-c3ccccc3)c(-c3ccccc3)nc2cc1C	98.2	94.9	112	111%	102%	89.6	94.9%	97.9	95.4%	119%	112%	–	113%	94.5	116	90%	109	117%	113%	111
O=C1c2ccccc2C(=O)c2c(NCCN=Cc3ccccc3O)cccc21	66.6	56.3	68.3	21.7%	20.9%	32	58.2%	49	-48.4% (active)	42.2%	-26% (active)	41.6%	80.2%	66.3	51.2	2.48% (active)	62	-14.3% (active)	35.6%	–
